Source: PubChem BioAssay (ICCB-Longwood Screening Facility, Harvard Medical School)
Hits are enriched below; roughly 1.5% of the tested compounds scored in any of these assays.
MbtI inh = MbtI salicylate synthase inhibition | purified MbtI enzyme, fluorescence intensity read-out | inhibition, % (test concentration not listed) | AID 493033 | 0.89% of 100,000 active; in the data active = inhibition mostly above about 56%, no sharp cut-off; inactive = mostly below about 77%
Polio RdRp inh = inhibitors of poliovirus RNA polymerase binding and polymerization. P03300. poliovirus polymerase elongation, fluorescence polarization; active compounds read low. % elongation, % (compound at 16.7 µg/mL). 0.66% of 150,000 active; in the data active = % elongation below about 90%
Target sequence (P03300 1749-2209 limits assumed): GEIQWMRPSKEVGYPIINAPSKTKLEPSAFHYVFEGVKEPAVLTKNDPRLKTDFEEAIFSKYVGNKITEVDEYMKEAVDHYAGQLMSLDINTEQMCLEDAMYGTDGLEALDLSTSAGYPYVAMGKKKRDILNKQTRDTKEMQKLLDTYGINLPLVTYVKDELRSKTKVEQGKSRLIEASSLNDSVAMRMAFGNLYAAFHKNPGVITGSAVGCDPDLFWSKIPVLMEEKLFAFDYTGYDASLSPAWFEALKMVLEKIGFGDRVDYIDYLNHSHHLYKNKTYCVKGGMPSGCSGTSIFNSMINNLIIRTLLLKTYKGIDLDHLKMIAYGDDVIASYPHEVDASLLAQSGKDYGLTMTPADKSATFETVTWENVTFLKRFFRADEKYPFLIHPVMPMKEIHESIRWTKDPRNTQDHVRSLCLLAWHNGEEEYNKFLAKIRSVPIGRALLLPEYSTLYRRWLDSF
Mtb MenB inh = inhibitors of Mycobacterium tuberculosis MenB enzyme; MenB enzyme assay, absorbance read-out; P9WNP5; inhibition, % (test concentration not listed); AID 540299; 0.43% of 100,000 active; in the data active = inhibition above about 21%, passing the limit was not always enough
The depositor's hits bear a star; i = inactive; . = no result shown; ! = not confirmed by another sample.

SMILES	MbtI inh	Polio RdRp inh	Mtb MenB inh
COC(=O)C1=CN(CCc2ccc(F)cc2)C=C(C(=O)OC)C1c1ccccc1C(F)(F)F	i	102	-48
O=c1[nH]snc1N1CCOCC1	2	.	.
Cc1ccc[n+](CC(=O)c2cccs2)c1	15	103	28
COc1ccccc1NC(=O)c1c(NCc2sccc2C)sc2c1CCCCC2	.	111	.
O=C1c2ccccc2-c2nnc(-c3cccc(OC(F)(F)F)c3)cc21	-4	103	-27
N#Cc1c(NC(=S)Nc2ccccc2)sc2c1CCC2	.	114	-22
CCS(=O)(=O)n1nc(-c2ccco2)nc1SC	82*	96	-14
O=C(CC(C(=O)O)N(Cc1ccccc1)Cc1ccccc1)c1ccc(Cl)cc1 (stereo not given)	.	96	86*
O=C(/C=C/Sc1ccc(Cl)cc1)c1ccccc1	-10	101	-8
CN(C)S(=O)(=O)c1cccc(-c2nnc(SCc3cc(Cl)cc4c3OCOC4)n2N)c1	86	80*	-28
CCn1cnc2cc(NC(=O)c3cc(OC)c(OC)c(OC)c3)ccc21	-2	102	9
Cc1cc(C)c2c(N)c(C3=NC(C)(C)Cc4ccccc43)sc2n1	.	107	-12
CN=Cc1cc(-c2ccccc2)n(C)c1S	98*	101	-144
Cc1ccsc1C=Nc1ccc(OC(F)(F)F)cc1	-10	102	.
COc1ccc(C2(CNC(=O)c3ccco3)CCOCC2)cc1	.	78*	-13
COC(=O)c1c(-c2cccs2)csc1NC(=O)CN1CCOCC1	-22	99	-19
CCCN(CCC)C1=CC(=O)C(C)=C(C)C1=O	-26	86*	-34
CCCCN(CC)C(=O)c1cc(OC)c(OC)c(OC)c1	0	102	-15
CC(C)NCC(O)COc1cccc2[nH]ccc12 (stereo not given)	2	99	6
CCOC(=O)c1ccc(NC(=O)C(C)Sc2nc(O)c(NC(C)=O)c(=O)[nH]2)cc1 (stereo not given)	2	99	-17
CCSc1cc(C(F)(F)F)nc2cc(C(C)(C)C)nn12	87*	100	-10
CCOC(=O)c1c(NC(=O)c2ccc(S(=O)(=O)N(CCOC)CCOC)cc2)sc2c1CC(C)(C)NC2(C)C	.	83*	.
CCOc1ccc(CN2CCc3nc(N4CCN(c5ccccn5)CC4)ncc3C2)cc1OC	.	13*	.
Cn1c(=O)c2ncnnc2n(C)c1=O	-3	63*	-22
CC1CCN(C(=S)c2ccc(O)cc2)CC1	99*	100	-12
SMILES	MbtI inh	Polio RdRp inh	Mtb MenB inh
CCSc1nc2cc(S(=O)(=O)N(CC)CC)ccc2n1CC	9	104	-5
Cc1ccc(-c2nnn(CC(=O)N(Cc3cccs3)C(C(=O)NCC3CCCO3)c3ccc(F)cc3)n2)o1 (stereo not given)	0	98	-22
O=S(=O)(CCc1ccccc1)c1ccccc1	-3	100	26*
CCOc1ccccc1NC(=O)c1c(NC(=O)C(C)Oc2cccc(Cl)c2)sc2c1CCCCC2 (stereo not given)	.	98	.
Cc1ccc(Cn2ccsc2=NC(=O)C2(C#N)CCCC2)cc1	12	108	3
O=C(Cc1ccc(Cl)cc1)Nc1ccc2nn(-c3ccccc3)nc2c1	.	107	.
COc1ccc(CC(=S)N2CCOCC2)cc1	37	96	3
COC(=O)C1(c2ccccc2)NC(c2ccccc2C)C2C(=O)N(C)C(=O)C21 (stereo not given)	-8	102	-54
CC(/C(O)=C(\C#N)c1nc2ccccc2s1)N1C(=O)c2ccccc2C1=O (stereo not given)	30	70	10
N#C/C(C(=O)N1CCCCC1)=C(/S)Nc1ccccc1	71*	99	-17
CCc1c(C#N)c(SCC(=O)c2cc(C)n(CCOC)c2C)nc2c1C(=O)CC(C)(C)C2	2	99	-43
CCOC(=O)C(C#N)C(=O)c1ccc(N)cc1 (stereo not given)	.	80*	26
OC(c1ccc(Cl)cc1)C(O)c1nc2ccccc2[nH]1 (stereo not given)	-6	100	0
O=C1NC(=O)C(=Cc2ccc(Br)cc2)C(=O)N1	.	100	-39
NCC1CCN(Cc2ccccc2)C1 (stereo not given)	34	103	28*
O=C(NCc1ccccc1)N1CCN(C(c2ccc(F)cc2)c2ccc(F)cc2)CC1	-8	103	-12
Cc1ccc(C(=O)N/C(=C\c2cn(-c3ccccc3)nc2-c2ccccc2)C(=O)O)cc1	.	102	-11
Cc1cccc(NC(=S)Nn2c(O)c(C)sc2=S)c1	93*	99	-67
O=C(CSC1=NCCS1)OCN1C(=O)c2ccccc2C1=O	22	104	38*
CCCn1c(=O)[nH][nH]c1=S	88*	100	3
COc1ccc(CCn2nnnc2CN2CCN(Cc3ccccc3)CC2)cc1OC	-3	102	-20
CCOC(=O)c1c(NC(=O)COc2ccc(Cl)cc2C)sc2c1CCCCC2	.	104	.
NC(=O)c1cc2c(ccc3ccccc32)oc1=O	i	101	-28
Cc1ccc(NCc2nnc(SCc3nc4ccccc4c(=O)[nH]3)n2Cc2ccco2)c(C)c1	-3	102	-5
Cn1c(=S)[nH]c2cc(S(N)(=O)=O)ccc21	67	90*	-9
SMILES	MbtI inh	Polio RdRp inh	Mtb MenB inh
O=C(CSc1nc(-c2ccccc2)c(-c2ccccc2)o1)NCCN1C(=O)CSC1=O	107	102	-8
O=C(CCC1COc2ccccc2O1)Nc1ccc(C(=O)N2CCCC2)cc1 (stereo not given)	-11	106	5
O=C(O)CNC(=O)c1ccc(CO)cc1	-12	99	-33
O=C(CSc1ncc(-c2ccc(Br)cc2)[nH]1)N1CCOCC1	7	103	16
CC(C)CNC(=O)c1ccccc1S(=O)(=O)N1CCCCC1	94*	115	-23
O=c1[nH]c2cc(Br)cnc2[nH]1	1	66*	-19
NC(=O)C1CCN(c2nc(C3CC3)nc3c2nnn3Cc2ccccc2Cl)CC1	7	102	52*
C=CCN1C(c2ccc(C)cc2)=CS/C1=C(\C#N)C(=O)OCC	-1	103	-1
CCCN1C(=O)C2(Nc3ccccc3-c3nc4ccccc4n32)c2ccccc21 (stereo not given)	-12	102	-14
CCC(C)NC(=O)CCC(=O)NNc1nc2ccccc2c2nc(C)nn12 (stereo not given)	.	36*	.
Cc1ccccc1OCC(=O)OCC(=O)N1c2ccccc2CC1C (stereo not given)	-1	102	.
CCOC(=O)c1c(NC(=O)c2cc(C)on2)sc(C)c1C	.	78*	.
Cc1ccc(Cc2cn3cc(-c4ccc(F)cc4)nc3s2)cc1	.	109	.
O=C(O)CCC/C=C\C[C@H]1C(=O)C[C@@H](O)[C@@H]1/C=C/[C@@H](O)CCc1ccccc1	-23	102	5
c1ccc(-c2nc(N3CCCCC3)c3ccccc3n2)cc1	55	101	33*
O=C1c2ccccc2C(=O)c2c1oc1c3c(ccc21)OCN(C1CCCC1)C3	0	83*	5
Cn1c(SCc2ccc(F)cc2)nnc1C1COc2ccccc2O1 (stereo not given)	-6	105	9
O=C(Nc1ccc(Oc2ncnc3sc4c(c23)CCC4)cc1)c1ccco1	3	99	-23
CCOC(=O)c1sc(N=NC2=C(O)CCCC2=O)c(C(=O)OCC)c1C	14	42*	-40
O=C1NC(=O)C(=C2CCCCC2)S1	86*	105	-36
O=C(Cn1c(=S)[nH]c2ccccc21)c1ccc(-c2ccccc2)cc1	.	103	-13
COc1ccccc1-c1noc(-c2ccccc2C(=O)NCc2ccco2)n1	59*	105	-17
O=C(OCc1c(Cl)cccc1Cl)c1ccc(Br)o1	-8	103	.
CCN1CCCC1CNCc1ccccn1 (stereo not given)	2	102	-79
Cc1nc2ccccc2nc1N=C(N)NC(=O)c1ccccc1	.	103	-5
CCOc1ccccc1NC(=O)C1SC(=Nc2ccccc2OC)C(C(N)=O)=C1N (stereo not given)	10	103	4
O=C(Nc1ccccc1)Nc1ccc2c(c1)OCO2	6	104	9
